Measured values published in PubChem BioAssay (NCATS).
Values joined by “and” are separate entries in the source; they are usually repeats but may differ in a detail not shown here. Equal values may be shown once. Active and inactive are the calls of the source.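 How the source made its calls: active means compounds whose dose series gives a full or clear partial fitted curve of increased nuclear translocation; inconclusive means weak partial curve or effect only at the top dose; inactive means no dose-dependent translocation response.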

biological target: Glucocorticoid receptor (Homo sapiens) (UniProt P04150); experiment: GR-GFP Redistribution (AID 450); settings: U2OS GR-GFP nuclear translocation, laser cytometry, 2 h
Source text: NIH Molecular Libraries Screening Centers Network [MLSCN]
NIH Chemical Genomics Center [NCGC]
The glucocorticoid receptor (GR) Redistribution assay (BioImage) enables the visualization of GR cytoplasmic to nuclear translocation by the use of a GR-GFP fusion. GR is normally cytosolic, however ligands such as dexamethasone, cause nuclear translocation where the protein binds to response elements and interacts with various co-factors to modulate transcription. Because both functional agonists and antagonists can induce nuclear translocation, this assay can detect ligands regardless of their effects on gene expression. GR-GFP expressing U20S cells were used here. Dexamethasone was the positive control for translocation and data normalization. Detection of nuclear translocation was performed in 1536-well plates using the Acumen laser scanning plate cytometer (TTP LabTech). Validation of this assay and a detailed protocol have been described.
NCGC Assay Protocol Summary:
GR-GFP U2OS cells were maintained in DMEM with Glutamax and high glucose, 1% v/v penicillin-streptomycin, and 0.5 mg/mL Geneticin. For cell culture, 10% […] fetal bovine serum (FBS) was used (Invitrogen #26140-079). For cell plating 10% dextran, charcoal-stripped FBS (Hyclone SH30068.03) was used. U2OS cells were trypsin treated, suspended in medium, and passed through a 40 um basket filter. The cells were seeded at 600 cells/5 uL/well into clear-bottom black sided 1536-well plates and incubated for approximately 20 hrs, 37degC, 5%, CO2 in a tissue culture incubator. Twenty-three nL of compound was delivered by pin tool and the plates were incubated as above for 2 hrs. The compounds were tested as a 7-point titration ranging from 46 uM to 0.6 nM. The cells were fixed using the Kalypsys Washer/Dispenser station. The fixing protocol involved aspiration of the cell media, addition of 6 uL/well of PBS, aspiration of PBS, addition of 5uL/well of 100% methanol, aspiration of methanol, and addition of 3 uL/well PBS with 1.5 uM propidium iodide (PI). The plates were read by the Acumen Explorer using a 1 x 8 um scan of the whole well area. PI fluorescence triggered the collection of PI and GFP signals. A nuclei population was defined by a 10 to 100 um width and depth filter that eliminated small and large fluorescent particles. Two subpopulations of nuclei were then defined by peak intensity of GFP fluorescence to obtain translocated and untranslocated objects. The number of translocated objects was used for data normalization.
Keywords: NIH Roadmap, MLSCN, MLI, MLSMR, sOGT, qHTS, NCGC
Potency means the concentration at half of the fitted maximal effect.

Chain of Glucocorticoid receptor (Homo sapiens) (P04150 whole entry, looked up): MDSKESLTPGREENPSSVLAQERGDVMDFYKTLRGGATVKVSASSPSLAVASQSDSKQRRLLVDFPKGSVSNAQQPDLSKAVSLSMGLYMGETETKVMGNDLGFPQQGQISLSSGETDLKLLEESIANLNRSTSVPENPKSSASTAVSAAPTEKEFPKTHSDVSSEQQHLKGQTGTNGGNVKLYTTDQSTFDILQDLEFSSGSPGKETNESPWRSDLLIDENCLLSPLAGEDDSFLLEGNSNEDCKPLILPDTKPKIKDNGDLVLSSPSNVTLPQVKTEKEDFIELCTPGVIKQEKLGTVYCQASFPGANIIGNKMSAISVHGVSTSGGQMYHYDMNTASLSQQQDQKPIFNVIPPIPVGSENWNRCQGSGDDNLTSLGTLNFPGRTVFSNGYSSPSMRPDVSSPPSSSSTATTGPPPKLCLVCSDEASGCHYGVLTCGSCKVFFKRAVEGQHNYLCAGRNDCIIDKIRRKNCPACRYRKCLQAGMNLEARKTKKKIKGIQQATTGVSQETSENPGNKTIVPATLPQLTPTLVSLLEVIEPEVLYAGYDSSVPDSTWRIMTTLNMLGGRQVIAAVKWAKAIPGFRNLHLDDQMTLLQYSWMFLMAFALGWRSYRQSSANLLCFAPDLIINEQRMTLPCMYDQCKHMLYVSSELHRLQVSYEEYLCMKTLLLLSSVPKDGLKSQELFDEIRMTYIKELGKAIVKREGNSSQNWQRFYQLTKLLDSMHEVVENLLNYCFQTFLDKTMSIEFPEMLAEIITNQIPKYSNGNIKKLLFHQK

Compound | Potency
COc1ccc(-c2coc3cc(O)cc(O)c3c2=O)cc1 | > 46 µM (inactive) and > 20.6 µM (inactive)
CS(=O)c1ccc(-c2nc(-c3ccc(F)cc3)c(-c3ccncc3)[nH]2)cc1 (stereo not drawn) | > 46 µM (inactive)
COc1ccc2c3c1OC1C[C@@H](O)C=C[C@@]31CCN(C)C2 (stereo partly drawn) | > 20.6 µM (inactive)
CC(=O)c1ccc(S(=O)(=O)NC(=O)NC2CCCCC2)cc1 | > 46 µM (inactive) and > 20.6 µM (inactive)
CCCNC(=O)NS(=O)(=O)c1ccc(Cl)cc1 | > 46 µM (inactive) and > 20.6 µM (inactive)
O=c1cc(-c2ccccc2)oc2cc(O)c(O)c(O)c12 | > 46 µM (inactive)
O=c1c(O)c(-c2ccc(O)cc2)oc2cc(O)cc(O)c12 | > 20.6 µM (inactive) and > 46 µM (inactive)
Nc1ncnc2c1ncn2[C@@H]1O[C@@H](CO)[C@H](O)[C@H]1O | > 20.6 µM (inactive)
CC1(C)CCC2=C(O1)c1ccccc1C(=O)C2=O | > 46 µM (inactive)
CCCCCCCCCCCC1=C(O)C(=O)C=C(O)C1=O | > 46 µM (inactive)
O=c1cc(-c2ccccc2)oc2cc(O)cc(O)c12 | > 20.6 µM (inactive)
CC(C)NCC(O)COc1cccc2[nH]ccc12 (stereo not drawn) | > 20.6 µM (inactive)
CC(C)(C)c1ccc(C(O)CCCN2CCC(C(O)(c3ccccc3)c3ccccc3)CC2)cc1 (stereo not drawn) | > 20.6 µM (inactive)
O=C1NCC2(CCN(CCc3ccccc3)CC2)O1 | > 46 µM (inactive) and > 20.6 µM (inactive)
CC/C(=C(\c1ccccc1)c1ccc(OCCN(C)C)cc1)c1ccccc1 | > 46 µM (inactive) and > 20.6 µM (inactive)
CC(=O)CCCCn1c(=O)c2c(ncn2C)n(C)c1=O | > 46 µM (inactive) and > 20.6 µM (inactive)
NC(N)=Nc1nc(CSCC/C(N)=N/S(N)(=O)=O)cs1 | > 46 µM (inactive) and > 20.6 µM (inactive)
O=C1NC(=O)C(c2ccccc2)(c2ccccc2)N1 | > 46 µM (inactive) and > 20.6 µM (inactive)
CC(C)OC(=O)C(C)(C)Oc1ccc(C(=O)c2ccc(Cl)cc2)cc1 | > 46 µM (inactive) and > 20.6 µM (inactive)

Compound | Potency
CCN(CC)C(=O)c1ccc(O)c(OC)c1 | > 46 µM (inactive) and > 20.6 µM (inactive)
O=c1c(-c2ccc(O)cc2)coc2cc(O)ccc12 | > 46 µM (inactive)
CC(C)[C@H](CO)Nc1nc(Nc2ccc(C(=O)O)c(Cl)c2)c2ncn(C(C)C)c2n1 | > 46 µM (inactive)
CCCCC1C(=O)N(c2ccccc2)N(c2ccccc2)C1=O | > 46 µM (inactive) and > 20.6 µM (inactive)
COc1cccc(-c2cc(=O)c3ccccc3o2)c1N | > 46 µM (inactive)
O=c1cc(-c2ccc(O)cc2)oc2cc(O)cc(O)c12 | > 46 µM (inactive) and > 20.6 µM (inactive)
O=C1C[C@@H](c2ccc(O)cc2)Oc2cc(O)cc(O)c21 | > 20.6 µM (inactive) and > 46 µM (inactive)
COc1ccc(-c2coc3cc(O)ccc3c2=O)cc1 | > 46 µM (inactive)
O=C(O)c1cc(-c2ccccc2)nc2ccccc12 | > 20.6 µM (inactive)
c1cc(-c2sc(-c3ccncc3)c(-c3ccncc3)c2-c2ccncc2)ccn1 | > 46 µM (inactive)
CC(=O)N[C@@H](CS)C(=O)O | > 20.6 µM (inactive)
C[C@@H](O)[C@H]1C(=O)N2C(C(=O)O)=C(S[C@@H]3CN[C@H](C(=O)N(C)C)C3)[C@H](C)[C@H]12 | > 20.6 µM (inactive)
CC(C(=O)O)c1ccc(-c2ccccc2)c(F)c1 (stereo not drawn) | > 20.6 µM (inactive)
CCN1CCC[C@H]1CNC(=O)c1cc(S(N)(=O)=O)ccc1OC | > 20.6 µM (inactive) and > 46 µM (inactive)
O=C(O)c1cc(O)c2c(c1)C(=O)c1cccc(O)c1C2=O | > 20.6 µM (inactive)
COCCCCC(=NOCCN)c1ccc(C(F)(F)F)cc1 | > 46 µM (inactive) and > 20.6 µM (inactive)
O=C(O)CCc1nc(-c2ccccc2)c(-c2ccccc2)o1 | > 46 µM (inactive) and > 20.6 µM (inactive)
Clc1ccc(Cn2c(CN3CCCC3)nc3ccccc32)cc1 | > 46 µM (inactive) and > 20.6 µM (inactive)
CC[C@]1(O)C[C@@H]2CN(CCc3c([nH]c4ccccc34)[C@@](C(=O)OC)(c3cc4c(cc3OC)N(C)[C@H]3[C@@](O)(C(=O)OC)[C@H](OC(C)=O)[C@]5(CC)C=CCN6CC[C@]43[C@@H]65)C2)C1 | > 20.6 µM (inactive)
